Results reported in PubChem BioAssay (EPA / NIEHS).
Active and inactive are the calls of the source. Rule for the calls: active = hit-call score of the fitted dose curve at least 0.9, where 1 is the maximum; inactive = score below 0.9.

Read-out: BCL2L11 (gene 10018)
Test: LTEA_HepaRG_BCL2L11: Life Technologies and Expression Analysis (LTEA) Assay for Bcl-2 (BCL2L11) gene using HepaRG (AID 2283473)
Details: mRNA level, 48 h; actives raise or lower the signal
Method: LTEA_HepaRG is a cell based, multiplexed-readout assay that uses HepaRG, a human liver cell line, with measurements taken at 48 hours after chemical dosing on a 96-well plate.LTEA_HepaRG_BCL2L11 is one of 102 assay component(s) measured in the LTEA HepaRG cell culture assay. It is a marker of Cell proliferation, survival, death.Data from the assay component LTEA_HepaRG_BCL2L11 was analyzed into 1 endpoint. This assay endpoint, LTEA_HepaRG_BCL2L11, was analyzed with bidirectional fitting relative to DMSO as the negative control and baseline of activity. Using a type of inducible reporter, measures of mRNA induction for gain or loss-of-signal activity can be used to understand regulation of transcription factor activity. To generalize the intended target to other relatable targets, this assay endpoint is annotated to the cell cycle intended target family, where the subfamily is Cell proliferation, survival, death.
A total of 1060 chemcials from the ToxCast library were tested in eight-point concentration-response experiments. Cell culture and cytotoxicity assays were conducted at Thermo Fisher Scientific's Custom Services facility (Madison, WI). A single lot of human HepaRG cells (Thermo Fisher Scientific, Frederick, MD) was used for the cell culture experiments. 96-well format collagen type I coated plates of human HepaRG cells were prepared using established methods. Briefly, cryopreserved HepaRG cells were thawed, plated at a density of approximately 100,000 cells/well in HepaRG Thaw, Plate, and General Purpose media (HPRG770, Thermo Fisher Scientific), and incubated for 48 hours. 0.5% DMSO was selected as vehicle control to balance the requisite need of DMSO in HepaRG cultures to maintain differentiation (for example, baseline metabolism, proportions of hepatocytes vs. cholangiocytes), while enabling further hepatic receptor pathway activation (for example, PXR and CAR) in response to chemical exposure. 48 hours after plating, the culture medium was replaced with HepaRG Serum-Free Incudtion Media. Cells were exposed to each test chemical in duplicate and maintained in CO2 incubators for another 48 hours. Chemical plates were thawed to room temperature and 200x concentrations of treatment groups were prepared. 8-point conentration-reponse curves were made with the highest exposure at 100 uM, followed by half-log dilutions, all in 0.5% DMSO. Each test plate contained variouse controls, induction positive controls (1mM phenobarbital), cytotoxicity positive controls ([…] aflatoxin B1), vehicle controls (0.5% DMSO), and total lysis controls (0.5% DMSO). Cell morphology images were taken using an Essen IncuCyte FLR automated microscope, with six 96-well plates imaged in about 24 minutes. Images were captured and exported and JPEG files. Spent culture media was transfered to black-well plates for the LDH assay, and remaining media was sorted at -80 C for later use. Cells were treated with RLT buffer and frozen until shipped for gene expression analysis. Total RNA was isolated from the cell suspension in 75 uL of Buffer RLT (Qiagen, Germantown, MD 20874) by Quintiles/Expression Analysis (Durham, NC) using a custom isolation procedure. Total RNA from each plate well was transferred to a preamplification plate. Fluidigm's 96.96 Dynamic ArrayTM (Fluidigm, Amsterdam, the Netherlands) technology was used for gene expression analyses by quantitative reverse transcription polymerase chain reaction (qRT-PCR, performed by Quintiles/Expression Analysis, Durham, NC)89. Standard TaqManTM Assays (Applied Biosystems/ThermoFisher Scientific, Foster City, CA) were used to assess the expression of 93 genes selected based on their selectivity and sensitivity to important hepatic receptors known to be modulated by environmental chemicals; importance in human hepatocyte functionality; and hepatotoxicity. […]

SMILES | outcome | AC50
C=CCc1ccc(OC)c(OC)c1 | inactive | 
CCN(CC)CCOc1ccc(C(=C(Cl)c2ccccc2)c2ccccc2)cc1 |  | 76.5 µM (active)
CC(C)c1cccc(C(C)C)c1 | inactive | 
Cc1occc(=O)c1O | inactive | 
CCCCCCC(C=O)=Cc1ccccc1 | inactive | 
COc1ccc(C(=O)Nc2nc3ccccc3c(NCc3ccccc3)c2C#N)cc1 |  | 10.8 µM (active)
CC(=O)[C@@]1(O)CC[C@H]2[C@@H]3CCC4=CC(=O)CC[C@]4(C)[C@H]3CC[C@@]21C | inactive | 
CC(C)COC(=O)CCCCC(=O)OCC(C)C | inactive | 
CN(C)CCCN1c2ccccc2Sc2ccc(Cl)cc21 |  | 72.8 µM (active)
CCOCCOCCO | inactive | 
Cn1cnc2c1c(=O)[nH]c(=O)n2C | inactive | 
Cc1c(C)c2c(c(C)c1O)CCC(C)(COc1ccc(CC3SC(=O)NC3=O)cc1)O2 (stereo not given) |  | 90.1 µM (active)
Nc1nc(=S)c2[nH]cnc2[nH]1 | inactive | 
O=C1c2c(O)cccc2Cc2cccc(O)c21 | inactive | 
CC(C)OC(=O)C(C)(C)Oc1ccc(C(=O)c2ccc(Cl)cc2)cc1 | inactive | 
CN(C)CCCN(C)CCCN(C)C | inactive | 
O=Cc1ccccc1C=O | inactive | 
OCC(O)CO | inactive | 
CC1(C)C(=O)NC(=O)N1CO | inactive | 
C/C=C/C=C/C(=O)O |  | 0.00162 µM (active)

SMILES | outcome | AC50
CCC(C)N(C)C(=O)c1cc2ccccc2c(-c2ccccc2Cl)n1 (stereo not given) |  | 31.8 µM (active)
C/C=C/c1ccc(OC)cc1 | inactive | 
CCCCCCCCCC[N+](C)(C)[O-] | inactive | 
CCCC[C@H]1CN(CC2CCOCC2)C(=O)OC12CCN(C1(C)CCN(C(=O)c3c(C)ncnc3C)CC1)CC2 | inactive | 
CCCCOC(=O)CCCCC(=O)OCCCC | inactive | 
O=C(O)c1cccnc1 | inactive | 
CN(C)C(=O)NC1(c2ccccc2)CCN(CC[C@@]2(c3ccc(F)c(F)c3)CN(C(=O)c3ccccc3)CCO2)CC1 | inactive | 
COc1ccc(OC(F)(F)F)cc1CN[C@H]1CCCN[C@H]1c1ccccc1 |  | 84.5 µM (active)
CCCCCCCCCCCCCCCCO | inactive | 
CC(=O)O | inactive | 
COC(=O)CCC(=O)OC | inactive | 
O=C(O)CC(O)(CC(=O)O)C(=O)O | inactive | 
O=C(O)CN(CC(=O)O)CC(=O)O | inactive | 
NC(=Nc1ccccc1)Nc1ccccc1 | inactive | 
Cc1ccc(C(C)(C)C)c(O)c1 | inactive | 
CC(COCC(C)OC(=O)c1ccccc1)OC(=O)c1ccccc1 (stereo not given) | inactive | 
Nc1nc(Cl)nc2c1ncn2[C@H]1C[C@H](O)[C@@H](CO)O1 | inactive | 
O=C1O[C@H]([C@H](O)CO)C(O)=C1O | inactive | 
O=C1NC(=O)C(c2ccccc2)(c2ccccc2)N1 | inactive | 
CC(C)c1cccc(C(C)C)c1NC(=O)NS(=O)(=O)c1cc(C(C)(C)O)co1 | inactive | 
